From PMC5540273 (PLoS ONE, 2017)

Key:
Settings in all cases: concentration: 1 μM,replicates: in singlicate; n = 1
[1] = system: T1, ERK1
T1 construct: gene MAPK3

[2] = system: T2, ERK2
T2 construct: gene MAPK1

[3] = system: T3, ERK3
T3 construct: gene MAPK6

[4] = system: T4, ERK4
T4 construct: gene MAPK4

[5] = system: T5, ERK5
T5 construct: gene MAPK7

[6] = system: T6, ERK8
T6 construct: gene MAPK15

[7] = system: ERN1
[8] = system: T7, FAK
T7 construct: gene PTK2

[9] = system: FER
[10] = system: FES
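Further: KINOMEscan kinase panel screen.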

Structure (SMILES)	%Inh [1] [%]	%Inh [2] [%]	%Inh [3] [%]	%Inh [4] [%]	%Inh [5] [%]	%Inh [6] [%]	%Inh [7] [%]	%Inh [8] [%]	%Inh [9] [%]	%Inh [10] [%]
CCN1CCN(CCCC(=O)Nc2n[nH]c3nc(-c4ccc(O)cc4)c(Br)cc23)CC1 [SB-731579]	0	0	0	0	87	56	0	0	0	0
CN(c1ccccc1CNc1nc(Nc2ccc3c(c2)CC(=O)N3)ncc1C(F)(F)F)S(C)(=O)=O	68	82	0	5	24	95.8	0	–	82	70
Cc1ccc(Nc2ccnc(Nc3ccc4c(c3)CS(=O)(=O)C4)n2)cc1O.Cl [GW579362]	0	0	51	48	0	18	42	65	52	2
COC(=O)c1cccc(NC(=O)NC2CCN(c3ccnc(Nc4cc(OC)c(OC)c(OC)c4)n3)C2)c1 (centres unmarked) [GSK1379767]	0	0	19	0	0	0	4	0	17	15
c1ccc(Oc2ccc(Nc3ccnc4ccc(-c5ccccn5)cc34)cc2)cc1 [GW407034]	0	83	4	0	0	31	0	0	18	0
COC(=O)Nc1nc2cc(Oc3ccc(NC(=O)Nc4cc(C(F)(F)F)ccc4Cl)cc3)ccc2[nH]1.Cl [GW697465]	0	0	6	0	0	90.9	0	0	24	0
